# Source: PubChem BioAssay
# Anthrax LF prot = Bacillus anthracis LF protease inhibitors, primary screen, biochemical, multiplex microsphere, MLPCN library. Lethal factor (Bacillus anthracis), P15917. hit rate 0.12% among 360,000. multiplex microsphere protease cleavage assay. inhibition, % at 10 µM. AID 588501, 2011; further: plate controls were buffer without enzyme for full effect and enzyme alone for no effect
# FBA Mtb inh = Mtb FBA enzyme inhibitors, primary screen, biochemical, fluorescence, strain H37Rv; hit rate 2.3% among 360,000; purified M. tuberculosis FBA, fluorescence read-out; AID 588726, 2011; inhibition, % at 1 µM; in the data active means inhibition above about 27%;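 further: 0% = vehicle and 100% = reference inhibitor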
# Target sequence (P9WQA3 whole entry, looked up): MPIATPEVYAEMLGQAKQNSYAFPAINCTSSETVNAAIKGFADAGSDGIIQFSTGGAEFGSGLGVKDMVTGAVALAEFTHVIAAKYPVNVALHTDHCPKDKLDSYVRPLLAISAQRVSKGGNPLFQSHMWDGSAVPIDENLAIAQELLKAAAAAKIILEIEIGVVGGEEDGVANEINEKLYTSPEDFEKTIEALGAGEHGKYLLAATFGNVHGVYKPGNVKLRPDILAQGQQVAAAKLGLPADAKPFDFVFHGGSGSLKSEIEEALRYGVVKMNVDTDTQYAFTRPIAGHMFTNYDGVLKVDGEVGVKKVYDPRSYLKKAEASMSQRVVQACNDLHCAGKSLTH
# GDH-TPI inh = GDH-TPI coupling enzyme inhibitors, primary screen, artefact control for M. tuberculosis FBA inhibitor project, biochemical, absorbance, full deck. GDH-TPI coupled enzyme counterscreen, NADH absorbance. hit rate 1.2% among 360,000. inhibition, % at 4.8 µM. AID 588335, 2011; in the data active means inhibition above about 30%;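 further: 0% = DMSO wells and 100% = wells lacking the enzyme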
# BoNT F protease = BoNT/F light chain protease inhibitors, primary screen, biochemical, flow cytometry, MLPCN library | Multiplex microsphere protease cleavage assay | hit rate 0.22% among 360,000 | inhibition, % at 10 µM | Botulinum neurotoxin type F light chain protease (Clostridium botulinum); in the data active means inhibition above about 35%, passing the limit was not always enough; inconclusive means no clear call, values can overlap the other calls; further: plate controls were buffer without enzyme for full effect and enzyme alone for no effect
# Autofluor counter = counter-screen for toxin protease inhibitors: compound fluorescence; hit rate 3.1% among 360,000; fluorescence intensity (no concentration beside the values); AID 624483; compound autofluorescence counterscreen, microsphere flow cytometry; stronger effect = higher value; in the data active means fluorescence intensity above about 16000; inconclusive means no clear call, values can overlap the other calls
# BoNT A protease = BoNT/A light chain protease inhibitors, primary screen, biochemical, flow cytometry, MLPCN library | Botulinum neurotoxin type A light chain protease (Clostridium botulinum A str. ATCC 3502) | multiplex microsphere protease substrate cleavage | inhibition, % at 10 µM | hit rate 0.17% among 360,000 | AID 588499, 2011; further: plate controls were buffer without enzyme for full effect and enzyme alone for no effect
# Active calls of the source: *; ? = inconclusive; . = no result shown; ! = not confirmed by another sample. Shown are actives, neighbours in structure and some others; about 6.7% of the full set was active somewhere. Unless noted, no stated cut-off is given here; in the data, active means inhibition above about 30%; inconclusive means no clear call, values can overlap the other calls; inactive means below that.
SMILES,Anthrax LF prot,FBA Mtb inh,GDH-TPI inh,BoNT F protease,Autofluor counter,BoNT A protease
CC(C)(C(=O)c1ccccc1)/[N+]([O-])=C/c1ccccc1,-1.2,2.4,4.2,0.0,23931*,-1.2
CN1CCC(N(C)C(=O)c2cc(S(=O)(=O)N3CCOCC3)ccc2Cl)CC1,2.1,0.0,6.9,-7.6,6544,0.2
Cn1nc(C(F)(F)F)c(/C=N/OC(=O)c2ccccc2)c1SCc1ccc(Cl)cc1,-2.4,-1.1,-19.1,-0.7,21079*,-1.2
CC(C)NC(=O)Nc1ccc2c(c1)CC(=O)N([C@@H](C)CO)C[C@H](C)[C@@H](CN(C)C(=O)NC1CCCCC1)O2,-1.0,-1.7,0.9,-9.1,3786,0.1
COc1ccc2cc(C3(C)NC(=O)N(CC(=O)NCc4ccco4)C3=O)ccc2c1 (stereo unspecified),-1.7,-1.0,9.7,0.9,21910*,1.3
COC(=O)c1ccccc1N=Nc1c(C)noc1C,33.6*,3.2,17.0,?,3984,3.4
COc1ccc2c(c1OC)C(=O)OC2CC(=O)c1ccc2c(c1)OCO2 (stereo unspecified),2.1,0.2,29.2,2.0,16170*,?
CN(C)CCCNC(=S)N(CCCO)Cc1cc2cc3c(cc2[nH]c1=O)OCO3,-17.0,26.0,12.6,23.7,2967,-0.2
O=C(/C=C/c1ccc2c(c1)OCO2)Nc1nc(-c2ccccc2)cs1,0.8,3.4,45.6*,9.6,2972,1.0
CS(=O)(=O)Nc1ccccc1C(=O)OCC(=O)NCc1cccs1,1.7,2.6,12.3,-5.7,3896,-0.3
CC(C)C[C@H]1CNC(=S)N1CC1CCCN1C[C@H](Cc1ccccc1)N1C[C@H](Cc2ccc(O)cc2)N(CC2CCCCCC2)C1=S (stereo partly specified),-5.2,2.1,32.3*,-4.7,3787,-0.7
Cc1ccc(C)c2c1cc(C)c1nnc(SCc3ccccn3)n12,-3.1,0.1,5.7,-5.4,26246*,-4.7
CN(C)CCCNC(=O)/C=C/c1ccc2c(c1)OCO2,0.8,7.6,21.0,-3.5,8662,0.2
Cc1noc(NS(=O)(=O)c2ccc(NC(=O)c3cnc4n(c3=O)CCS4)cc2)c1C,-2.1,-4.3,34.1*,4.2,21016*,3.3
Cc1cc(C)cc(CC2CC(=O)N(c3cc(C)on3)C2=O)c1 (stereo unspecified),1.0,0.5,-10.9,0.2,19958*,-0.4
Cc1ccc(C)c(CSc2nnc(CCN)o2)c1,1.6,-6.3,-2.4,6.1,9821,0.3
CCc1nc(NCc2cccnc2)c2oc3ccccc3c2n1,-0.9,1.1,8.7,0.2,16165*,1.7
CCOC(=O)C(=N/O)/C(C)=N/NC(=O)C(=O)Nc1ccc(Cl)cc1,-11.3,0.3,10.9,?,3484,?
Cc1ccc(C2C(=O)N(C3CCC(C)CC3)CC(=O)N2C2CCCC2)cc1 (stereo unspecified),0.6,0.9,-1.2,-1.6,23411*,-3.5
OCCSc1ncnc2c1oc1ccccc12,7.2,-2.3,9.4,-4.5,2567,-0.1
Cc1ccc(-c2cn3nc(-c4ccccc4)c(-c4ccccc4)nc3n2)cc1,.,1.7,8.4,.,.,.
COC(=O)c1cc(NC(=O)CCc2c(C)nc3ncnn3c2C)cc(C(=O)OC)c1,-0.1,1.0,2.9,-6.4,17830*,-3.8
COc1ccc(S(=O)(=O)Nc2ccc(NC(C)=O)cc2)cc1,-2.5,0.0,1.9,-6.0,23841*,-4.5
Cn1ccnc1Sc1nnnn1-c1ccccc1,-0.3,-1.5,-7.3,-2.6,20712*,-1.0
COc1cccc(CC(=O)N2CCC(CCC(=O)Nc3cccc(OC)c3)CC2)c1,-4.2,-8.4,0.3,-0.3,5816,0.0
SMILES,Anthrax LF prot,FBA Mtb inh,GDH-TPI inh,BoNT F protease,Autofluor counter,BoNT A protease
CCn1cc(C(=O)NCc2ccco2)c(=O)c2cc(S(=O)(=O)N3CC(C)CC(C)C3)ccc21 (stereo unspecified),1.3,0.5,-9.6,0.2,19725*,0.5
Cc1nc2c(c3c1[nH]c1ccccc13)C(=O)CC(C)(C)C2,2.0,4.0,-1.4,4.8,3346,0.8
Cc1ccc(N2C(=O)CC3(CCCC3)CC2=O)cc1,31.9*,-1.7,17.0,?,5109,-5.2
Clc1ccc(Cc2nc(-c3cccnc3)no2)cc1,-1.5,1.8,1.5,0.8,21733*,0.9
CN(CC(=O)Nc1nc2ccccc2s1)S(=O)(=O)c1ccc(Cl)cc1,-0.7,0.9,4.6,-7.5,6300,-0.7
CCOC(=O)N1CCC(N2C(=O)c3ccccc3C2=O)CC1,-5.9,-1.7,-13.3,-1.4,6433,-0.4
CC1(C)OC(=O)C(=CNc2cccc(C(=O)O)c2)C(=O)O1,0.3,9.7,21.6,-24.1,3416,-3.1
Nc1nc(NCc2ccccc2)nc(NCCO)c1[N+](=O)[O-],.,-4.5,31.7*,.,.,.
CC(C)(C)C(=O)Nc1nnc(Cc2ccccc2)s1,-2.6,-2.4,-2.8,-17.8,8590,-1.6
CSc1nc(N)nc(SCC(=O)C23CC4CC(CC(C4)C2)C3)c1C#N,-4.2,0.5,-1.5,-3.3,19688*,-1.1
CC(=O)Nc1ccc(S(=O)(=O)Nc2ncccn2)cc1,-1.1,1.5,3.4,1.0,11182,0.5
Cc1ccc(-n2c(Cn3nc(C(F)F)cc3C(F)F)n[nH]c2=S)cc1,1.9,-2.2,-1.9,1.6,22572*,1.7
O=C(NN=C1CCN(Cc2ccccc2)CC1)c1ccccc1O,-1.9,-0.2,4.8,-9.7,5493,-0.8
CCN(CC(=O)NCc1cccs1)C(=O)/C=C/c1cccc(OC)c1OC,-1.2,2.0,5.0,-10.6,?,-2.0
c1ccc(CNc2ncnc3ccccc23)cc1,-2.3,-2.0,-1.9,7.9,20097*!,5.5
COc1ccc(/C=C/C(=O)N(C)C2(C)CCS(=O)(=O)C2)cc1 (stereo unspecified),0.7,-2.1,10.2,-16.5,6176,-2.4
NC(=O)N/N=C/c1ccc(-c2ccc([N+](=O)[O-])cc2)o1,20.1,-2.3,22.0,0.3,4145,6.9
COc1cc(-c2nnc3sc(-c4ccco4)nn23)cc(OC)c1OC,-2.2,-1.4,5.8,-5.1,23532*,?
CCOC(=O)N1CCN(C(=O)/C(=C/c2ccccc2OC)NC(=O)c2ccccc2)CC1,-3.2,1.8,16.7,-1.7,16214*,?
CC1=C(C(=O)OCc2ccccc2)C(/C=C/c2ccccc2)NC(=S)N1 (stereo unspecified),-0.4,4.6,10.7,-5.8,1951,0.3
CCc1c(C(=O)N/N=C/c2sccc2C)nnn1-c1nonc1N,0.4,0.1,28.0,-3.5,6084,-1.4
CCN(CC)C(=O)CSc1nsc(SCC(=O)N(CC)CC)c1C#N,-1.3,2.4,10.8,19.1,3127,0.8
